Laboratory results as given in the supplement of paper PMC5499739.
The full ranking holds about 16,000 sequences; the median of “Z-score” is about -0.37, and the highest 2% start at about 3.1. The sample as a whole holds a higher share of the highest values than the screen did.

Test system: RBM10 RRM1-ZnF-RRM2 (GST-tagged construct)
Assay: RNAcompete 7-mer binding Z-score; higher = stronger binding preference
Method: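 RNAcompete: 20 pmol GST-tagged RBM10 RNA-binding constructs were incubated with a designed RNA pool of about 241,000 sequences up to 41 nt (1.5 nmol) on glutathione beads for 30 min at 4 °C and washed. Bound RNAs were identified by microarray hybridisation. Each RNA 7-mer is scored by a one-sided Z-score of its enrichment, computed over probes that contain the 7-mer within longer pool sequences.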

Sequence | RNAcompete 7-mer binding Z-score
UCGGCUA | -0.537
AAAGGAG | 3.75
UACCCCG | -0.551
UCGGUUG | 0.286
UCUUUAA | -0.803
AAAGGAC | 2.6
AUCGGUG | 0.691
CCGGAGG | 0.876
GAGGAGG | 2.99
GGUAGAG | 3.68
AUUCGAG | -0.114
GGUCAGC | 0.716
GUAGGGC | 2.85
CAAAGAU | -0.282
CUCACAG | -0.351
AAUAUGG | 1.27
ACCUCUG | -0.814
GAAUGGG | 4.77
UGGGGGC | 3.18
GGGUAUC | 2.16
AAAUGGU | 2.73
AGUAAGG | 3.47
AAUGGCG | 2.02

Sequence | RNAcompete 7-mer binding Z-score
CGCUUUC | -0.77
CUGUGUA | -0.417
UGGGCGC | 0.989
UGGGGGU | 3.25
UUAGGGA | 2.36
UGGGGAG | 3.37
CUACUAU | -0.657
AAAUGGG | 4.04
GCGGGGU | 3.77
UGGGGCA | 3.52
AAGGAGG | 4.62
UGGUGAA | 1.22
GGGGAAG | 3.91
UGCCACC | -0.759
ACAGUUC | -0.672
GUAUGAA | 0.355
UGAUCCA | -0.515
GAGUCCU | -0.453
AGGAAGG | 4.46
CGGUAGG | 2.15
GCGGGUG | 2.75
GUGGGUC | 2.4
CCGCAUA | -0.817

Sequence | RNAcompete 7-mer binding Z-score
CUGAUAA | -0.566
GAGCGGU | 1.51
GGAGCGA | 2.9
AUGGCGU | 0.705
AGGGUUU | 2.4
GAUCCAG | 0.0641
ACGGGGA | 2.84
UGACGCA | -0.107
CGAAUAA | -0.224
GCUUAAG | -0.439
GGGUAAA | 3.9
GAUGAGU | 1.01
AAAGCCU | -0.734
GAUUGGG | 3.64
GGCAUGA | 0.876
GAACCUG | -0.683
AUCAGCA | -0.395
UUGGGUC | 1.03
CGCACCC | -0.748
UAUUCAA | -0.606
GAAGUCG | 0.428
GUAGGGG | 4.66
AGGGAUC | 1.32

Sequence | RNAcompete 7-mer binding Z-score
UCAAUUC | -0.752
UGAGGGA | 4.05
GAUCGGA | 0.785
CCUUUCC | -0.887
GGAUUGG | 3.28
CAAGGGA | 2.5
ACAAGGG | 3.52
AGAGGGA | 2.16
GGAGGGC | 3.27
GAAUCUG | -0.632
GGUGGAA | 3.71
AAGAUUU | -0.588
UACUUUA | -0.948
ACAUAUC | -0.526
AUUUUCU | -0.803
UGUGGGA | 2.96
GGCUAAA | 0.661
GAAGGUC | 1.25
GAUGGGG | 4
AUGGAGG | 4.33
AAGGAUA | 2.92
AGGGGAU | 3.41
GGGAGUG | 3.84

Sequence | RNAcompete 7-mer binding Z-score
GGGAAAG | 4.49
CACGGGG | 2.77
CAUAAGG | 0.548
AUCUCGC | -0.894
GGCAACU | 0.0532
UAGGAGG | 2.94
UCUUUUG | -0.632
GGGAUAC | 2.71
AUGGGCG | 3
UUGCUGA | -0.486
GGUUGGU | 1.94
AACUCGU | -0.861
CGAUUGG | 0.825
CGCAACU | -0.825
CGGGGAA | 2.76
UUCAUUU | -0.737
GGAUGGA | 3.36
UCAGGGA | 2.05
GUUAUCU | -0.395
GAAUAGG | 3.18
GAGGGCA | 1.99
UGCGCAG | 0.0677
AGGGAAU | 3.2

Sequence | RNAcompete 7-mer binding Z-score
ACUCACG | -0.708
AUGCGCG | -0.0889
CUAACCC | -0.766
UGAAGAU | -0.00877
CCAAGGG | 1.05
UAGGAGA | 1.78
UGCUUGC | -0.73
AUGGGUU | 2.86
GGGAACA | 3.06
GAAAUCG | 0.195
GGGAAGU | 2.76
UGGCUUU | -0.464
UGAGCGG | 2.06
GAAGGAC | 2.8
ACGUAAU | -0.417
GGUGGAU | 2.46
UGAGGCA | 1.31
UGGGGUU | 2.78
AGGGUGA | 4.25
GGAGUGG | 4.61
CGAUGUU | -0.657
CAUUCUA | -0.821
GCAAGGA | 2.65

Sequence | RNAcompete 7-mer binding Z-score
CGUGGGC | 2.21
CGGUUGG | 1.91
GCGGUGG | 3.01
CGACGGG | 2.14
GAGCGGA | 3.55
CGGUGGU | 1.62
AGAUGGU | 1.63
CAAUGGU | 1.25
AGGUAUG | 1.95
CGUGAGG | 1.73
ACGUAUA | -0.198
CACAAGA | -0.391
UUCCGGG | 0.341
GUUGCCG | -0.216
UGGGGAC | 2.28
GAGAUGU | 0.392
CAGCGGG | 2.5
GAGCGGG | 3.33
GAAGGGC | 3.32
AACCGUG | -0.00148
UUUGUCC | -0.85
UGGGUGC | 2.74
GGGACCA | 1.9

Sequence | RNAcompete 7-mer binding Z-score
CGAAAGG | 1.98
CGACGUG | 0.25
UAGGGGC | 2.34
CGAGGGA | 3.11
GACUCCA | -0.704
GAAUGGC | 1.68
AUGGGUC | 2.15
UGGCGGU | 1.54
GUGGAGU | 2.86
ACAUCCU | -0.839
GUUAGGU | 1.89
CGAAGGU | 1.34
UCUAACC | -0.737
UGAGCCC | -0.435
GGGAUGC | 2.65
GAUAGGG | 4.38
GCGUGGG | 3.66
CCGUCGC | -0.752
GGGUAGG | 4.42
CGAACUC | -0.719
AUCACCU | -0.876
UGGAUGG | 3.42
AUAGGCG | 1.16
